This is an account of results in PubChem BioAssay (Tox21).

Each structure is given as a SMILES string. Inconclusive results are not listed. Where a call stands in place of a potency, no number is given. A number with no mark means an inactive call. Active and inactive are the calls of the source. Calls follow the shape of the full dose curve.
Potency is read from the fitted curve at half-maximal effect.

Retinoic acid receptor RXR-alpha (Homo sapiens), sequence (P19793 whole entry, looked up): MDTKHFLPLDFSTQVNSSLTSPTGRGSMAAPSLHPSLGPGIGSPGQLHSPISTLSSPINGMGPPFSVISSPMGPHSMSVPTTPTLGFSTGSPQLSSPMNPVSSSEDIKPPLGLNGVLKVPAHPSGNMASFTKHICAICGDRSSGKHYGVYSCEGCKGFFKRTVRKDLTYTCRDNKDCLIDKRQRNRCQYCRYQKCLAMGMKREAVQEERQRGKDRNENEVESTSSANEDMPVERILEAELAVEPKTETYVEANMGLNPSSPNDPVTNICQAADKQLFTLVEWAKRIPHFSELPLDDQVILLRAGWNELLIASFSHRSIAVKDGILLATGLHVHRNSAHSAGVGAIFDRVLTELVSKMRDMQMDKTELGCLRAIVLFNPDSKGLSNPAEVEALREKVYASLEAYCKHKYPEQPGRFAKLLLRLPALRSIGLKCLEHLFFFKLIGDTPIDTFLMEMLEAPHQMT

In the test the target is Retinoic acid receptor RXR-alpha (Homo sapiens) (UniProt P19793). As to the kind of experiment: qHTS assay to identify small molecule agonists of the RXR signaling pathway (AID 1159527). Also: nearly all actives have a fitted effect of over 35% in size. The following applies: HEK293T RXRa-UAS-bla, beta-lactamase ratio, 16 h; series mostly up to 76.8 µM. The text has this:
U.S. Tox21 Program National Center for Advancing Translational Sciences [NCATS] NIH Chemical Genomics Center [NCGC] U.S. Environmental Protection Agency [EPA] National Institutes of Environmental Health Sciences [NIEHS] National Toxicology Program [NTP] U.S. Food and Drug Administration [FDA] Tox21 Assay Overview: The Retinoid X receptor (RXR), a nuclear hormone receptor expressed in liver, spleen, placenta, epidermis, central nervous system. These receptors are able to form homo and heterodimers with other nuclear receptors and due to this heterodimerizing ability, RXR functions as master regulators producing diverse physiological effects. Three subtypes of RXR exist; alpha, beta and gamma. Retinoid X receptor alpha (RXR-alpha) has potential roles in metabolic signaling pathways, skin alopecia, dermal cysts, cardiac development, insulin sensitization etc. Therefore screening environmental chemicals on RXR-alpha signaling can be used for the studies focused on such therapeutic applications. For quantification of RXR-alpha ligands signaling, GeneBLAzer RXR alpha-UAS-bla HEK 293T (Life Technologies, Carlsbad, CA) cells containing a beta-lactamase reporter-gene under control of Retinoid X receptor-alpha response element were used to screen Tox21 10K library.
Tox21 Assay Protocol Summary: RXR-alpha HEK 293T cells were dispensed at 2,000 cells/6 uL of assay medium containing 2% charcoal-stripped FBS using a Multidrop Combi (ThermoFisher Scientific, Waltham, MA) dispenser. The assay was performed in black wall/clear-bottom 1536-well plates (Greiner Bio-One North America Inc. Monroe, NC). 9-cis retinoic acid was used as a positive control in the agonist mode screen. After the assay plates were incubated at 37 C and 5% CO2 for 5 hr, 23 nL of compounds dissolved in DMSO, positive controls or DMSO only were transferred to the assay plate by a Pintool station (Kalypsys, San Diego, CA). The assay plates were incubated at 37 C and 5% CO2 for 16 hr. One uL of LiveBLAzer B/G FRET substrate (Life Technologies) was added using a Flying Reagent Dispenser (Aurora Discovery, San Diego, CA) and the plates were incubated at room temperature for 2 hr. Fluorescence intensity (405 nm excitation, 460/530 nm emission) was measured using an Envision plate reader (PerkinElmer, Shelton, CT).
With `O=CC1CC1`, the Potency entry is “inactive”. `C(=C/c1ccccc1)/c1ccccc1`: the Potency result is “inactive”. Same read-out and setting: in the case of `NCCCCCCNCCCCCCN` it was “inactive”; in that of `Cc1cnccn1`, “inactive”. On to `C=CC(=C)CC/C=C(\C)CCC=C(C)C`, for which the activation was -18.2% [at 15.8 µM]. As for `CCCCOC(=O)C(C)CC` (stereo not given), the Potency result is “inactive”. The same measure, in the same setting: in the case of `Cc1cc(C)c(C=O)c(C)c1` it was “inactive”; in that of `OCCCCl`, “inactive”; in that of `c1cc[nH]c1`, “inactive”. For `O=C(O)CCCCCCC(=O)O`, the Potency result was “inactive”.

As to `CC1CNCC(C)O1` (stereo not given), the Potency result is “inactive”. For `Cn1cnc2ncnc(N)c21`, the Potency result was “inactive”.

As to `c1ccc2c(c1)CCC2`, the Potency result is “inactive”. Take `C=C/C=C/C=C/CCCCC`: the activation was -4.02% [at 15.8 µM]. For `CC(C)(C)C1=CC(=O)C=C(C(C)(C)C)C1=O`, the Potency result was “inactive”. Still for that read-out and setting: next, `COC(=O)CC#N`: “inactive”. Still for that read-out and setting: next, `CCCCCCCOC(=O)c1ccc(O)cc1`: “inactive”; `Oc1ccc(-c2ccccc2)c(Cl)c1`: “inactive”.

As for `CO[Si](CCC1CCC2OC2C1)(OC)OC` (stereo not given), the Potency result is “inactive”. As to `Nc1cc(Cl)c([N+](=O)[O-])cc1O`, the Potency result was “inactive”. Same read-out and setting: in the case of `CCCCOCC` it was “inactive”. Turning to `Brc1ccccn1`, the Potency entry was “inactive”. Same read-out and setting: next, `CCOC(=O)CC(C)O` (stereo not given): “inactive”; `C=CC/C=C/C/C=C/C/C=C/C`: “inactive”. As for `O=c1cccc[nH]1`, the Potency entry is “inactive”. Same read-out and setting: next, `CCOC(/C=C(\C)CCC=C(C)C)OCC`: “inactive”. For `CCCCCCCCCCCCCCCCCO`, the activation is 2.15% [at 15.8 µM]. Regarding `CCCCCCCCC(C)=O`, the Potency result is “inactive”.

Consider `C=CC(=O)OCCN(CC)CC`, for which the Potency entry was “inactive”.

As for `NC(=O)c1ccccc1N`, the Potency entry was “inactive”. `c1ccc(Nc2cccc3ccccc23)cc1`: the Potency result is “inactive”. The same measure, in the same setting: in the case of `CCc1cccc(CC)c1NC(=O)C(=O)O` it was “inactive”. For the compound `CCCCCCCC/C=C\CCCCCCCC(=O)NCc1ccc(O)c(OC)c1`, the Potency entry is “inactive”. Take `SCCCCCCCCS`: the Potency entry was “inactive”. Same read-out and setting: in the case of `CC1=C(/C=C/C(C)=C/C=C/C(C)=C\C=O)C(C)(C)CCC1` it was 328 nM (active); in that of `CCOC(=O)CN`, “inactive”; in that of `C/C=C/C(=O)C1=C(C)CCCC1(C)C`, “inactive”.

On to `[O]=[Zr]`, for which the Potency result is “inactive”. On the same count and under the same terms, next, `Clc1cccnc1`: “inactive”; `CC(C)CCOCCC(C)C`: “inactive”.
